Source: PubChem BioAssay (The Scripps Research Institute Molecular Screening Center)
Sampled rows, rich in hits. Any-hit rate of the full collection: about 5.7%.
hgDAF12 agonist: hgDAF-12 agonism, primary luciferase screen; HEK293 GAL4-hgDAF12 UAS-luciferase reporter, agonist luminescence; normalized to butyrate control; activation, % at 6.8 µM; 370,000 compounds, 1.8% hits; AID 687014;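 active = activation above a cutoff set at the mean of all screened compounds plus 3 SD, cut at about 10% in these data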
DAX1 inh-1: DAX1 (NR0B1) inhibition, primary screen; HEK293T StAR-luciferase reporter, SF-1/DAX-1 repression relief; inhibition, % at 6.8 µM; 370,000 compounds, 1.1% hits;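 active = inhibition above the mean over all tested compounds plus 3 SD, cut at about 3.6% in these data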;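 note: higher inhibition means more luminescence from relief of DAX-1 repression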
DAX1 inh-2: NR0B1 (DAX1) inhibition. HEK293 Gal4-DAX1 luciferase reporter, luminescence. inhibition, % at 6.75 µM. AID 504766. 340,000 compounds, 0.99% hits. P51843;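 active = inhibition above the mean over all tested compounds plus 3 SD, cut at about 4.2% in these data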;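 note: inhibition shows as a rise in luminescence from relieved DAX1 repression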
Target sequence (P51843 207-470 limits assumed): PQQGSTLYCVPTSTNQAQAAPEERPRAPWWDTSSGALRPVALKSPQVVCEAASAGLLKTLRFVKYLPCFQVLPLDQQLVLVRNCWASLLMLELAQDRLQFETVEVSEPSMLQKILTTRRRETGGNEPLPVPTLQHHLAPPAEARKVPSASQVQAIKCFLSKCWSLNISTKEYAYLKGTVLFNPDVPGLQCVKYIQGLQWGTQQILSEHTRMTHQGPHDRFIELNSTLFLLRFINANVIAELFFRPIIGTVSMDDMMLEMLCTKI
ssDAF-12 act: S. stercoralis DAF-12 activation, primary screen; activation, % at 6.8 µM; HEK293 ssDAF-12/GRIP1 lit1-tk-luc reporter, luminescence; % of 3 µM dafachronic acid response; 370,000 compounds, 1% hits;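 active = activation above the mean over all tested compounds plus 3 SD, cut at about 0.9% in these data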
hcDAF-12 act: activates DAF-12 receptor from parasite H. contortus | 370,000 compounds, 1.4% hits | HEK293 hcDAF-12 lit1-tk-luc reporter, luminescence; 0% DMSO, 100% Δ7-dafachronic acid | activation, % at 6.8 µM;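 active = activation above the mean of all tested compounds plus 3 SD, cut at about 5.5% in these data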
AHR activator: activates the human aryl hydrocarbon receptor; P35869; AHR-responsive luciferase reporter cells, luminescence; activation, % at 5 µM; 320,000 compounds, 2.5% hits; in the data active = activation above about 47%
Of the large screens only hits and unclear results are named; the others gave an inactive call.

Cc1cc(C)cc(NC2=NC3(CCCCC3)N=C(N)N2)c1	AHR activator 55.7
Cc1ccc(C(=O)O/N=C(\N)c2ccc(Br)cc2)cc1C	none
COCC(=O)OC/C(O)=C(\C#N)c1nc2ccccc2[nH]1	DAX1 inh-2 4.7
CCCCN(C)C(=O)c1ccc2c(c1)N(CC)C(=O)c1ccccc1S2=O (stereo unspecified)	DAX1 inh-2 4.7
COc1ccc(C=C(c2nc3ccccc3s2)c2nc3ccccc3s2)cc1O	none
COc1ccc(NC(=O)C[C@H]2C(=O)N(c3ccc(Br)cc3)C[C@@H]2C)cc1	none (no result: AHR activator)
COc1ccccc1NC(=O)c1ccc(S(=O)(=O)N(C)C)cc1	none
O=c1cc(-c2ccccc2)nc(/C=C/c2ccccc2)[nH]1	DAX1 inh-2 5.6
C#CCOCCOCCOCCNc1nc(N2CCN(C(=O)Cn3cc(CCCN=C(N)N)nn3)CC2)nc(N2CCN(C(=O)[C@H](CCCCN)n3cc(CCCC)nn3)CC2)n1	hgDAF12 agonist 12.0
Cc1c(Br)c([N+](=O)[O-])nn1CC(=O)N(C)Cc1ccccc1	none
Fc1ccc2cc(-c3cccnc3)ncc2c1	none
O=C(Nc1nc(-c2cccs2)cs1)c1ccc(Cl)s1	hgDAF12 agonist 11
CCCC(=O)N/C(N)=N/c1nc(C)c2ccccc2n1	AHR activator 60
O=C1C2(CCCC13COC(c1ccc(O)cc1)OC3)COC(c1ccc(O)cc1)OC2 (stereo unspecified)	none (no result: DAX1 inh-2)
O=C(/C=C/c1ccccc1)Nc1cc(S(=O)(=O)N2CCOCC2)ccc1N1CCOCC1	DAX1 inh-2 4.5 (no result: AHR activator)
C=CCSc1nnc(-c2cc3c(s2)-c2ccccc2CC3)o1	AHR activator 66
COC(=O)c1cc2c(c3c4cc(C#N)ccc4n(S(=O)(=O)c4ccc(C)cc4)c13)C(=O)N(C)C2	none (no result: DAX1 inh-2, AHR activator)
Cc1ccc(N=Cc2c(O)c3ccccc3oc2=O)cc1F	none
COc1ccc(Cn2cc(CN3CC(N4CCCC4)CS3(=O)=O)nn2)cc1 (stereo unspecified)	DAX1 inh-1 4.4 (no result: DAX1 inh-2, AHR activator)
COc1ccc(Nc2nc(-c3cccs3)cs2)c(OC)c1	DAX1 inh-2 4.9, ssDAF-12 act 1.1, AHR activator 109
CCOC(=O)c1sc(NC(=O)Cc2ccc(F)cc2)nc1C	none
COCCn1c(SCC(=O)Nc2ccc(C)cc2C)nc2c(oc3ccccc32)c1=O	ssDAF-12 act 0.9
Cn1cc([N+](=O)[O-])c(C(=O)Nc2ccc(-c3nc4ccccc4o3)cc2)n1	none
COc1ccc(C(=O)c2ccc3oc(-c4ccc(OC)cc4)c(-c4ccc(O)cc4)c3c2)cc1	none
O=C(c1cccc(Br)c1)N1CCN(S(=O)(=O)N2CCCCCC2)CC1	none
CCCC(=O)N1CCN(c2ccc(NC(=O)c3ccco3)cc2)CC1	none
Cc1cc(C)nc(/N=C(\N)Nc2ccc(-c3ccccc3)cc2)n1	none
CC1Cc2ccccc2N1C(=O)c1cc2cccnc2n(C)c1=O (stereo unspecified)	hcDAF-12 act 5.6
COC(=O)c1ccc(Cn2ccc3ccc(-c4ccc5ccn(C(=O)c6ccccc6OC)c5c4)cc32)cc1	none (no result: DAX1 inh-2, AHR activator)
COC(=O)C[C@@H]1CC[C@@H]2[C@H](COc3ccc(NC(=O)c4cccc(OC)c4)cc3C(=O)N2C)O1	none (no result: DAX1 inh-2, AHR activator)
COC(=O)NCN1C(=O)C2C3C=CC(C3)C2C1=O (stereo unspecified)	none
O=C(N/N=C/C=C\c1ccccc1[N+](=O)[O-])c1cc(-c2ccc3ccccc3c2)n[nH]1	none (no result: AHR activator)
CC(CNCCCn1ccc(NC(=O)OCc2ccccc2)nc1=O)c1ccccc1 (stereo unspecified)	none (no result: AHR activator)
N/C(=N\OC(=O)c1ccc(Cl)c([N+](=O)[O-])c1)c1ccccn1	none
O=C(CSc1nc2ccsc2c(=O)n1CC1CCC(C(=O)O)CC1)c1ccc(F)cc1 (stereo unspecified)	hgDAF12 agonist 11.2
Cc1ccc2[nH]c(=O)c(-c3nc4ccccn4c3NCc3ccco3)cc2c1	AHR activator 48
O=C(Cc1ccccc1Cl)Nc1nc2ccccc2[nH]1	hcDAF-12 act 6.0
COc1ccc(CNC(=O)Cn2ncn3cccc3c2=O)cc1	AHR activator 71.2 (no result: DAX1 inh-2)
COC(=O)[C@]12C[C@H](CC(=O)NCc3cccc(C(F)(F)F)c3)C(=O)N(CCC3=CCCCC3)C1=C[C@H](C(C)(C)C)O[C@@H]2C	none (no result: DAX1 inh-2, AHR activator)
O=C1/C(=C\c2ccc3c(c2)OCO3)CCC/C1=C/c1ccc2c(c1)OCO2	AHR activator 48.5
C#CCOCCOCCOCCNc1nc(N2CCN(C(=O)Cn3cc(CCCN=C(N)N)nn3)CC2)nc(N2CCN(C(=O)[C@H](CCCCN)n3cc(CCC(=O)O)nn3)CC2)n1	none
O[C@@H]1CN(CC2CCCCC2)[C@@H](c2ccc(Cl)cc2)C[C@H]1n1cc(-c2ccc(F)cc2)nn1	none (no result: AHR activator)
CC(NC(=O)C1CCC(CNS(=O)(=O)c2ccccc2)CC1)c1ccccc1 (stereo unspecified)	none
C/C(CCc1ccco1)=N\NC(=O)CNc1c(Br)cc(Br)cc1Br	DAX1 inh-2 6.8
CCOC(=O)c1nc(-c2ccccc2)sc1C(C)=O	none
COc1cc(OC)cc(C(=O)Nc2ccc3c(c2)n(C)c(=O)n3C)c1	none
Cc1ccc(-c2nnc(/C=C/c3ccccc3)o2)cc1	hgDAF12 agonist 10.8
CC(=O)c1sc2c(c1N)c(=O)[nH]c(=O)n2-c1ccccc1	none
COC(=O)C1=CN(c2ccc(C)cc2)C(N)=C(C#N)C1c1ccc(OC)cc1 (stereo unspecified)	none (no result: DAX1 inh-2, AHR activator)
CCNC(=O)C1(C)CCCN(C(=O)c2cc(OC)ccc2Br)C1 (stereo unspecified)	none (no result: DAX1 inh-2, AHR activator)
Cc1noc(C)c1COc1ccc(CC(=O)NC2CCCCCC2)cc1	DAX1 inh-2 4.7
Cc1ccc2[nH]c3c(c2c1)CCc1cn[nH]c1-3	AHR activator 52.9
O=C(/C=C/c1cccc([N+](=O)[O-])c1)NCc1cccnc1	AHR activator 63
CC1CCCCN1C(=O)CN1CCC(c2nc3ccc(Cl)cc3[nH]2)CC1 (stereo unspecified)	DAX1 inh-2 4.5
COc1ccc2cc(-c3cccnc3)ncc2c1	hgDAF12 agonist 11
O=C(NC(=S)Nc1ccccc1N1CCCC1)c1cccs1	hcDAF-12 act 5.7, AHR activator 51
Cc1ccc(C(=O)N/N=C(/CC(=O)c2cccs2)C(F)(F)F)cc1	AHR activator 62
CSCCC(C(=O)NC(C)(C)C)n1c(-c2ccc3c(c2)OCO3)nc2ccccc21 (stereo unspecified)	none (no result: DAX1 inh-2, AHR activator)
Cc1ccccc1CN1[C@@H](C)[C@H](c2ccccc2)Oc2cccc(NCC(C)C)c2S1(=O)=O	none (no result: DAX1 inh-2, AHR activator)
COc1ccc(CSc2nnc3[nH]c(=O)cc(N)n23)cc1	ssDAF-12 act 3.7
Cc1nn(-c2ccccc2)c2c1C(c1ccc(O)c(O)c1)N1C(=N2)C(Nc2ccccc2)=Nc2ccccc21 (stereo unspecified)	DAX1 inh-2 4.3
COc1cccc(N/C=C/C(=O)c2ccc(Br)cc2)c1	hgDAF12 agonist 11.4, DAX1 inh-1 4.4
Cc1ccc(C(C)NC(=O)Cc2cccs2)cc1C (stereo unspecified)	none
O=C(Cc1c(F)cccc1Cl)Nc1cc(S(=O)(=O)N2CCCCC2)ccc1N1CCOCC1	DAX1 inh-2 5.8
CCOc1ccc(NC(=O)CN(C)C(=O)c2cc(S(=O)(=O)N3CCCCCC3)ccc2OC)cc1OCC	DAX1 inh-1 3.9
